# Epigenetic reg: regulators of epigenetic silencing causing reporter derepression in mouse cells; murine LDR cells, GFP reporter derepression, 30 h; Potency, µM (series often up to 53.9 µM), inactives show top-dose GFP activation, most hits filed as activators; 280,000 tested, 0.2% active; AID 1865; also: potency is read from the fitted curve at half-maximal effect; % of control where 0% means no effect; nearly all actives have a fitted effect of over 60% in size
#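 Reporter derepression read as number of fluorescent GFP-positive objects, 20-120 um in size, counted by laser-scanning cytometer. Mouse LDR line with an epigenetically silenced CMV-GFP locus; compound incubation 30 h, 37 C.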
# PINK1 expr mod: modulators of PINK1 expression; PINK1 immunofluorescence, high-content cytometry, 24 h; 410,000 tested, 0.2% active; Potency, µM (highest dose often 76.6 µM), without a hit: at the highest dose activation (PINK1 increase), actives largely listed as activators; active = well fitted activation curve with a large enough effect; inconclusive = small, poorly fitted or top-dose-only effect; cell line not stated here; also: potency is read from the fitted curve at half-maximal effect; % of control where 0% means no effect; nearly all actives have a fitted effect of over 65% in size
#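 Stable cell line treated 24 h with compounds at 5 concentrations (CCCP controls), then fixed and immunostained for PINK1 plus nuclear and cell stains; PINK1 immunofluorescence quantified by laser-scanning microplate cytometry.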
# IL2 activator: activators of IL-2; AID 652025; 360,000 tested, 0.065% active; activation, % (series mostly up to about 46 µM); IL-2 activation reporter assay, cell-based qHTS; stimulated with anti-CD3/CD4/CD28 beads; in transgenic mouse T cells; in the data active = activation above about 50%; inconclusive = mostly about 30% to 49%; also: 0% is about no effect
#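 Unstimulated transgenic mouse T cells; 60-min compound exposure; bead-based TCR/CD4/CD28 stimulation; 18 h culture, 37 degrees C; dual fluorescence (EGFP, DsRed) plate cytometry.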
# PKM2 act: PKM2 (human) enzyme activation | Potency, µM (highest dose often 57.5 µM), inactives show top-dose activation, hits mostly activators | P14618 | 260,000 tested, 0.34% active | AID 1631 | purified PKM2, Kinase-Glo ATP luminescence, activation; response scale: 0% is enzyme alone, no compound; also: potency is read from the fitted curve at half-maximal effect; % is scaled to controls: 0 for no effect and ±100 for the full control effect; nearly all actives have a fitted effect of over 55% in size
#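 Kinase-Glo luminescence reports ATP generated from ADP (0.1 mM) and PEP (0.5 mM) by purified hPK-M2 after 1 h at room temperature, pH 7.2 imidazole buffer; intermediate enzyme activity allows detecting inhibitors and activators.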
# B2AR arrestin: recruits beta-arrestin to the human beta2-adrenergic receptor. P07550. beta-arrestin recruitment to beta2AR, cell-based reporter. Potency, µM (doses to about 46.1 µM), for the others: at the highest dose activation, actives largely listed as activators. 330,000 tested, 0.02% active;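 also: potency is read from the fitted curve at half-maximal effect; 0% = DMSO controls and full agonism = EC100 isoproterenol or metaproterenol; nearly all actives have a fitted effect of over 65% in size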
# Target sequence (P07550 whole entry, looked up): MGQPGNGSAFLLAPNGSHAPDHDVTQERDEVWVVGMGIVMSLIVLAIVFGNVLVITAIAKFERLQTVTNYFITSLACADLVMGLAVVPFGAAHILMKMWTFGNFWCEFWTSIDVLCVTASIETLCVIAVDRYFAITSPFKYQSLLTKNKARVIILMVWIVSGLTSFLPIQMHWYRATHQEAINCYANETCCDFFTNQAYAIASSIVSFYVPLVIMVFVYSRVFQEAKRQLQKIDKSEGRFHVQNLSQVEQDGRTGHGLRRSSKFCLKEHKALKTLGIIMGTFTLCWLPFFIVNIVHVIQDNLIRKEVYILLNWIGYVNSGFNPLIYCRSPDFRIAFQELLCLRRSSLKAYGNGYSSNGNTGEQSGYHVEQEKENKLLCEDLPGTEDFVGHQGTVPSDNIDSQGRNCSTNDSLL
# Starred values were filed as active, the others as inactive; u = inconclusive; x = no result shown; [ ] = dose if it differs, or a comment. The list is not random: actives were taken first. Their share in the collection is about 0.58%. Unless noted, calls follow the shape of the dose curve; as a rule, active = well fitted curve in the direction sought with a large enough effect; inconclusive = small, poorly fitted or top-dose-only effect, or another doubt; inactive = no such curve, though single readings can be large; an effect the other way counts as inactive or inconclusive.
SMILES,Epigenetic reg,PINK1 expr mod,IL2 activator,PKM2 act,B2AR arrestin
CCN1/C(=C\c2ccc3cc(C)ccc3[n+]2CC)Sc2cc(C)c(C)cc21,3.16µM*,u,1.3,-6.2%,0.2%
O=S(=O)(c1ccc2c(c1)OCCO2)N1CCN(Cc2ccccc2)CC1,0.0%,-0.5%,-0.7,6.8%,0.4%
CCC(C)NC(=O)CSc1nc2cc3c(cc2c(=O)n1Cc1ccc(C(=O)NCCc2ccc(OC)c(OC)c2)cc1)OCO3 (centres undefined),11.2µM*,0.1%,x,x,x
CCn1c(C)c(C)c2cc(C(=O)NCCc3ccco3)ccc21,x,-0.8%,-1.4,28.2µM*,0.3%
CCSc1ncc(Cl)c(C(=O)Nc2sc3c(c2C(=O)NCc2cccnc2)CCCC3)n1,7.5%,11.2µM*,2.3,-1.1%,0.0%
COc1cc(OC)c(/C=C/c2cc(/C=C/c3c(OC)cc(OC)cc3OC)[n+](C)c3ccccc23)c(OC)c1,x,39.8µM*,x,x,x
Cc1ccc(F)cc1S(=O)(=O)NCc1nc(N2CCCC2)c2cccc(C)c2n1,x,0.3%,x,x,x
O=C(Nc1ccc2c(c1)OCCO2)c1ccco1,-2.1%,11.2µM*,-1.2,-29.6%,0.5%
O=C1NN(c2ccccc2)C(=O)/C1=C\c1ccccc1OCC(=O)N1CCOCC1,6.6%,-0.4%[38.3 µM],-1.5,10µM*,0.0%
CC1(C)Cc2nc3sc4c(=O)n(CC(=O)NCc5ccco5)cnc4c3cc2CO1,-0.9%,11.2µM*,-1.2,-8.1%,-0.9%
COC(=O)c1cc(=O)n(Cc2cccs2)c(=Nc2ccccc2)s1,17.8µM*,4.3%,-0.7,-1.0%,0.1%
COc1ccc(O)c(/C=N/NC(=S)Nc2cccc(S(=O)(=O)N(C)C)c2)c1,0.0%,-1.9%,0.2,-15.9%,0.9%
CCOc1nc(-c2ccc(OC)cc2)ccc1-c1noc(C)n1,0.0%,-2.0%[38.3 µM],-0.5,-3.0%,-0.1%
Cn1cnnc1Sc1ccc(CN2CCOc3ccc(C4=Cc5ccccc5C4)cc3C2)o1,x,1.4%,x,x,x
COc1cccc(/C=N/Nc2snc(SC)c2C#N)c1O,-0.9%,12.6µM*,-0.7,-3.8%,0.0%
Cc1ccc(-n2c(C)cc(/C=C3\NC(=O)NC3=O)c2C)c(C)c1,3.2%,-2.2%,67.4*,5.6%,-1.0%
O=S(=O)(Nc1cc(Cl)ccc1-n1cncn1)c1cc(Br)ccc1Br,x,15.8µM*,-0.6,x,-0.2%
CCN(c1ccc(N=Cc2c(O)n(Cc3ccc(OC)cc3)c(=O)c3ccccc23)cc1)C(C)C,2µM*,2.2%,18.6,-14.9%,-0.4%
CCOc1ccc(N2C(=O)S/C(=C\c3cccn3C)C2=O)cc1,-0.8%,u,0.9,4.9%,-0.5%
CC(C)(C)c1csc(NC(=O)c2ccccc2O)n1,x,28.2µM*,0.8,-6.2%,0.0%
CCCOc1ccc(C2C(C(=O)c3cc4ccccc4o3)=C(O)C(=O)N2c2cc(C)on2)cc1 (centres undefined),x,25.1µM*,-3.3,-9.6%[0.46 µM],-0.5%
CCOc1c(OC(C)=O)ccc(/C=C/c2ccc3cccc(OC(C)=O)c3n2)c1[N+](=O)[O-],-0.9%,-3.9%[38.3 µM],-1.4,-0.4%,-0.3%
Cc1cccc(CNC(=O)c2cnn(-c3ncc4c(n3)-c3ccccc3CC4)c2C2CC2)n1,x,-1.3%,x,x,x
Cn1c(-c2ccncc2)nc2cc(C(=O)N[C@H]3CCCCNC3=O)cc(NC(=O)C3CCC3)c21,x,0.4%,x,x,x
N#C/C(=C\c1cccnc1)C(=O)Nc1cccc(Cl)c1,u,2.4%,0.7,5.62µM*,0.1%
SMILES,Epigenetic reg,PINK1 expr mod,IL2 activator,PKM2 act,B2AR arrestin
C[n+]1c(/C=C/c2ccc(N)cc2)sc2ccccc21,x,0.4%,x,x,x
Brc1ccccc1C1CC(c2ccccc2)=Nc2ccccc2N1 (centres undefined),-1.9%,3.5%,-3.7,-9.7%,-0.7%
COc1ccccc1C1CN(Cc2c(C)nc3sccn23)Cc2ccccc2O1 (centres undefined),x,1.5%,x,x,x
NS(=O)(=O)c1ccc(NCC2COc3ccccc3O2)c([N+](=O)[O-])c1 (centres undefined),4.8%,-0.8%,0.2,20µM*,0.1%
CCCSc1ncc(Cl)c(C(=O)Nc2sc3c(c2C(=O)NCCCOC)CCCC3)n1,x,2.2%,x,x,x
O=C(CCN1C(=O)/C(=C/C=C/c2ccccc2)SC1=S)Nc1ccccn1,14.1µM*,9.1%,-0.9,-0.1%,-0.4%
CC(=O)N1CCN(c2nc3cc(C)ccc3cc2CN(C(=O)c2cccc3ccccc23)C2CC2)CC1,x,-0.5%,x,x,x
COc1ccccc1C=NN=C(NN=Cc1ccccc1OC)NN=Cc1ccccc1OC,x,28.2µM*,-6.3,x,x
COc1ccc(-c2cc(C(F)(F)F)c(C#N)c(SCC(=O)Nc3ccccc3F)n2)cc1,2.9%,-1.4%,x,x,x
Cc1ccc(CNc2ncnc3sc(C(=O)N4CCC(N5CCCC(O)C5)CC4)c(C)c23)o1 (centres undefined),x,0.7%,x,x,x
COc1cc(=O)n2c(c1C(=O)NCc1ccco1)CCN(Cc1ccc(F)cc1Cl)CC2,x,0.0%,x,x,x
CCN(CC)c1ccc2cc(C(=O)NNC(=O)c3ccc(S(=O)(=O)N4CCCCC4)cc3)c(=O)oc2c1,u,4.5%,58.6*,-15.2%,-0.1%
COc1ncccc1C(=O)N1CCOc2ccc(C(O)C(c3ccccc3)c3ccccc3)cc2C1 (centres undefined),x,0.2%,x,x,x
O=C1S/C(=C\c2ccc(N3CCOCC3)o2)C(=O)N1Cc1c(F)cccc1Cl,8.91µM*,u,-3.6,2.51µM*,-0.6%
CC(=O)c1ccc(NCC2COc3ccccc3O2)c([N+](=O)[O-])c1 (centres undefined),2.5%,8.0%,-0.4,2.0%,0.1%
CCCSc1ncc(Cl)c(C(=O)Nc2sc3c(c2C(N)=O)CCCC3)n1,u,8.91µM*,x,x,x
COc1cccc(NC(=O)CSc2ccc3nnc(-c4ccncc4)n3n2)c1,-0.2%,-0.3%,0.6,1.78µM*,0.1%
O=C(NNC(=S)NC(=O)c1ccccc1[N+](=O)[O-])c1ccccc1O,0.0%,28.2µM*,1.9,3.6%,-1.0%
Oc1c(CNc2ccccc2)cc(COCc2ccccc2)c2cccnc12,x,0.9%,-0.9,x,u
O=[N+]([O-])c1ccc(O/N=[N+](\[O-])N2CCN(c3ccccc3)CC2)c([N+](=O)[O-])c1,x,1.7%,x,x,x
COc1ccc(CCn2c(=N)c(S(=O)(=O)c3ccc(Cl)cc3)cc3c(=O)n4ccccc4nc32)cc1,x,u,80.5*,x,0.2%
O=C(NCc1nnc2c(C(F)(F)F)cc(Cl)cn12)c1ccco1,x,1.3%,-3.3,14.1µM*,0.0%
O=[N+]([O-])c1ccc(S(=O)(=O)Nc2nc3ccccc3nc2Nc2ccccc2)cc1,5.7%,35.5µM*,-0.8,-1.3%,0.2%
CC(C)OCc1cc(CN2CCN(c3ccccc3)CC2)c(O)c2ncccc12,2µM*,0.7%,x,x,x
Cc1ccc2[nH]nc(C(=O)N3CCOc4ccc(CN5CCc6sccc6C5)cc4C3)c2c1,x,4.2%,x,x,x
COCCSc1ccccc1C(=O)Nc1cc(C)on1,-4.1%,0.2%[38.3 µM],-4.0,31.6µM*,0.0%

# Assay outcomes (PubChem BioAssay)
